Here are results for 96 compounds from PubChem BioAssay AID463173 (ICCB-Longwood Screening Facility, Harvard Medical School, 2010).

Out of some 52,000 compounds screened, about 4,300 (8.3%) were called active. What follows is part of a selection rich in actives, with near analogues and random picks from the rest. Unmarked numbers belong to inactive results. No stated cut-off is given here; in the data, active means survival mostly below about 52% (no sharp cut-off); inactive means mostly above about 56%.

The subject of the experiment is DeltatarO mutant. Put plainly: S. aureus survival, RN4220 and DeltatarO strains – OD600, teichoic acid synthesis inhibitors, primary screen (AID 463173). Particulars: S. aureus RN4220 wild type/DeltatarO growth, OD600, 18 h, hits give low values, screened at 18.75 µg/mL (by protocol).
Take `COCCCNc1ncnc2c1cnn2-c1ccc(F)cc1`: the survival was 86%. On to `Cc1ccc(-c2nnc(Nc3ccc(Cl)c(Cl)c3)c3ccccc23)cc1S(=O)(=O)NCCO`, for which the survival was 79%. For `Cc1ccc(C(c2nnnn2Cc2ccccc2)N2CCC(C)CC2)cc1` (stereo unspecified) the value was 70%. For `O=C(NCc1ccccc1)C(c1ccco1)N(C(=O)c1csnn1)c1ccccc1` (stereo unspecified) the value was 81%; for `Cc1ccc(NC(=O)CSc2c3c(nc4ccccc24)CCCC3)cc1F`, 30% (active). Take `Cc1ccc(CNS(=O)(=O)c2ccc(C(=O)N(C)C)s2)cc1`: the survival was -4% (active). With `COc1ccc(-c2cc3ccc(O)c(CN4CCC(C)CC4)c3oc2=O)cc1` the figure was 71%; with `CC(=O)c1cc2c(cc1N/C(=N/S(=O)(=O)c1ccc(Cl)cc1)c1ccc(F)cc1)OCO2`, 99%.

`COc1ccc(C)cc1NS(=O)(=O)c1cc2c3c(c1)CC(=O)N3CCC2`: the survival was 105%. As for `O=C(Nc1cccc(F)c1)C1CCCN(S(=O)(=O)c2cccc3cccnc23)C1` (stereo unspecified), the survival was 70%. `COc1ccc(CNC(=O)CCS(=O)(=O)c2cc(Br)cc3c2N(C(C)=O)C(C)C3)cc1` (stereo unspecified): the survival was 92%. For `CN(C)c1ccc(C(CNC(=O)c2ccccc2Cl)N2CCc3ccccc32)cc1` (stereo unspecified) the value was 37% (active); for `CC(C)c1ccc2oc(-c3cc(NC(=O)c4cccnc4)ccc3Cl)nc2c1`, -2% (active). For `COc1ccc(Cl)cc1C(=O)Nc1sc2c(c1C(=O)OC(C)C)CCCC2` the value was 61%.

Regarding `c1ccc(CNc2nc3c(-c4ccccc4)nnn3c3ccccc23)cc1`, the survival was 75%. With `COc1cc(Cl)c(C)cc1NC(=O)CCn1c(=O)c2cccn2c2cccnc21` the figure was 83%.

Regarding `Cc1ccc2[nH]c(=O)c3cc(C(=O)NCCc4ccc(Cl)cc4)sc3c2c1`, the survival is 74%. With `CCOC(=O)c1ccc(NC(=O)c2c(-c3c(F)cccc3Cl)noc2C)cc1` the figure was 59%. As to `COc1ccc(C2CC(=O)c3cc(-c4nc(-c5ccc(Cl)cc5)c(C)s4)c(=O)[nH]c3C2)cc1` (stereo unspecified), the survival was 70% (active).

Take `Cc1oc(-c2ccccc2Cl)nc1CS(=O)CC(=O)NCc1ccccc1Cl` (stereo unspecified): the survival is 54%. As to `Cc1c(NC(=O)c2cc3ccccc3o2)cccc1-c1nc2ccccc2o1`, the survival is 36% (active). With `COc1ccccc1N1CCN(S(=O)(=O)c2ccc(F)c(C(=O)Nc3ccc(C)c(F)c3)c2)CC1` the figure was 93%.

`CCc1ccc(-c2cn3c(n2)sc2cc(C(=O)NCCC4=CCCCC4)ccc23)cc1`: the survival was 70%. On to `COc1ccc(-n2c(CNc3ccccc3Cl)nnc2SCC(N)=O)cc1`, for which the survival was 86%. Regarding `CCc1nc2ccccc2n1CCCCOc1cccc(C)c1`, the survival was -2% (active). Take `CCCCn1c2ccc(F)cc2c2nnc(SCCN(CC)CC)nc21`: the survival was 178%.

For `CCOc1cc(CNC(=O)Cn2c(=O)c3cccn3c3ccc(F)cc32)cc(OCC)c1OCC`, the survival was 50%. With `Cc1cccc(CNC(=O)CCn2c(=O)c3cccn3c3ccc(F)cc32)c1` the figure was 92%. Regarding `CC(C)(C)OC(=O)N1CCC(c2c(C(=O)NCc3ccc(F)cc3)cnn2-c2ccc(F)cc2)CC1`, the survival is -5% (active). For `Cc1ccc(S(=O)(=O)C(CNC(=O)C(=O)NCCc2ccccc2)c2cccs2)cc1` (stereo unspecified) the value was 107%; for `Clc1cccc(N2CCN(c3ncnc4c3nc3n4CCCCC3)CC2)c1`, 11% (active); for `COc1ccc(-n2nc(C(=O)Nc3ccc(C)cn3)c3c4ccccc4n(C)c3c2=O)cc1`, 76%.

`COC(=O)c1ccc(NC(=O)CCc2c(C)nc3c(c(C)nn3C(C)(C)C)c2C)cc1`: the survival is 59%. For `Cc1nc2sccn2c(=O)c1S(=O)(=O)Nc1ccc(N2CCOCC2)cc1` the value was 62%. Turning to `COc1ccc(OC)c(NC(=O)Cc2c(C(=O)O)[nH]c3ccc(Cl)cc23)c1`, the survival is 54%. With `COc1ccccc1NC(=O)CSc1nnc(NC(=O)Nc2ccc(C)cc2)s1` the figure was 58%. For `COc1cccc(NC(=O)CCc2nc(-c3cc(OC)c(OC)c(OC)c3)no2)c1` the value was 73%; for `COc1ccc(OC)c(NCc2cccn2-c2nnc(N3CCCCC3)s2)c1`, 93%; for `Cc1ccc(OCC(=O)Nc2nonc2-c2ccc(Br)cc2)cc1`, 75%. For `COc1ccc(CCNc2ncnc3c2cnn3-c2ccc(C)cc2)cc1` the value was 81%.

Regarding `CCc1nc2sc3c(N4CCCCC4)ncnc3c2c2c1CCCC2`, the survival was 175%.

Turning to `Cc1ccc2oc(C(=O)Nc3sc4c(c3C(=O)NCc3ccccc3)CCCC4)cc(=O)c2c1`, the survival is 66%. As to `O=[N+]([O-])c1cc(-c2nc(-c3ccncc3)no2)ccc1NCc1ccccc1`, the survival was 109%. With `Cc1ccc(NC(=O)Cn2c(=O)n(CCC(=O)NCc3ccc4c(c3)OCO4)c(=O)c3sccc32)c(C)c1` the figure was 87% (active). `Cc1nc2ccn(Cc3ccco3)c(=O)c2cc1C(=O)N1CCN(c2ccc(F)cc2)CC1`: the survival is 135%. Consider `CCc1ccc(NC(=O)C2CCCN2S(=O)(=O)c2ccc3nc(-c4ccccc4)[nH]c3c2)cc1` (stereo unspecified), for which the survival was 82%. As for `N#Cc1cccc(NC(=O)C2CCN(c3ncccn3)CC2)c1`, the survival was 66%. For the compound `Cc1ccccc1OC(=O)CSc1nnc(-c2ccc(F)cc2)o1`, the survival is 63%. `Cc1cccc(CNC(=O)Cn2ccc3cc(S(=O)(=O)N4CCCC4)ccc32)c1`: the survival was 73%. For `Cc1ccc(N(CC(=O)NC(C)c2ccccc2)S(=O)(=O)c2c(C)noc2C)cc1` (stereo unspecified) the value was 74%. With `Cn1cnc(S(=O)(=O)N2CCCC(C(=O)NCc3ccc(F)cc3)C2)c1` (stereo unspecified) the figure was 55%; with `CN(C)c1ccc(CNc2nc(-c3ccco3)nn2C(=O)c2cccc([N+](=O)[O-])c2)cc1`, 66%.

`Cc1cc(C)cc(N2C(=O)CS(=O)(=O)C23C(=O)N(Cc2ccccc2)c2ccccc23)c1` (stereo unspecified): the survival was 82%. On to `COC(=O)C1CC(=O)N(c2ccccc2)C1` (stereo unspecified), for which the survival is 72%. For `CCOc1ccc(NC(=O)Cc2coc3ccc(C)cc23)cc1` the value was 106%. Take `CN(C)CCN(Cc1ccccc1)S(=O)(=O)c1ccc(-c2cc(C(F)(F)F)on2)s1`: the survival was 87%.

In the case of `Cc1cccc(-c2nc3c4ccccc4nc(N4CCN(c5ccc(F)cc5)CC4)n3n2)c1`, the survival was 65%.

For the compound `C/C(=C\C(=O)c1cccnc1)Nc1ccccc1O`, the survival was 103%. On to `CCC(=O)N=c1sc2ccccc2n1-c1ccccc1`, for which the survival was 71%. `Cn1nc(C(=O)NCc2ccc(Cl)cc2)c2c1-c1ccccc1SC2`: the survival was 78%.

As for `COC(=O)c1ccccc1NC(=O)c1cc2c(-c3ccc(OC)c(OC)c3)nn(C)c2s1`, the survival is 97%. With `CN(C)S(=O)(=O)c1ccc(NC(=O)CNCc2ccco2)cc1` the figure was 97%; with `COc1ccc(CCNC(=O)Cn2cc(C(=O)c3ccc(Cl)cc3)c(=O)c3ccc(C)nc32)cc1OC`, 79%; with `Cc1onc(-c2ccccc2Cl)c1C(=O)NC(C(=O)O)C(C)C` (stereo unspecified), 86%. With `COc1ccccc1-c1noc(-c2ccc(NCc3cccnc3)c([N+](=O)[O-])c2)n1` the figure was 47%; with `CCc1ccccc1NC(=O)CN1C(=O)C2CCCN2c2ccc(S(=O)(=O)N(CC)CC)cc21` (stereo unspecified), 72%. Turning to `O=C(/C=C\c1ccco1)Oc1cccc2cccnc12`, the survival was 2% (active). As for `Cc1ccccc1OCC(O)Cn1c(=N)n(CCN2CCCCC2)c2ccccc21` (stereo unspecified), the survival was 71%. For `Cc1cccc(OCC(=O)Nc2ccc(Cl)c(-c3nc4ncccc4o3)c2)c1C` the value was 62%; for `COc1ccc(-n2ccnc(NCc3ccc(Cl)cc3)c2=O)cc1`, 8% (active). `COc1ccc(F)cc1S(=O)(=O)NCCc1sc2nc(-c3ccc(F)cc3)nn2c1C`: the survival is 90%.

`CC(=O)Nc1nonc1-c1nnc(SCc2ccc(F)cc2)n1C`: the survival is 44%. As for `Cc1ccccc1CNC(=O)c1ccc(Cn2c(SCc3cccc(F)c3)nc3cccnc32)cc1`, the survival is 89%. With `COc1cc(OC)c(NC(=O)N2CCCn3nc(C)cc32)cc1Cl` the figure was 47% (active); with `COC(=O)CC1Oc2ccc(C)cc2-n2cc(-c3ccc(C)cc3)nc21` (stereo unspecified), 37% (active). `COc1cc(NC(=O)NCCn2nnc3cc(S(=O)(=O)N(C)C)ccc32)cc(OC)c1OC`: the survival was 84%. Consider `COC(=O)c1cc2sc(C)cc2n1Cc1nc(-c2ccc(C)cc2)oc1C`, for which the survival was 109%. Take `Cc1ccc2occ(CC(=O)N(Cc3ccc(C(C)C)cc3)C3CCS(=O)(=O)C3)c2c1` (stereo unspecified): the survival was 66%.

In the case of `COc1ccc(OC(=O)c2ccc3snnc3c2)cc1`, the survival was 86%. `CCn1nc(C)c(CCN(C)C(=O)Nc2cc(OC)c(OC)c(OC)c2)c1C`: the survival is 89%.

For the compound `COC(=O)c1c(Oc2ccc(OC)cc2)nnc(-c2ccccc2)c1-c1ccccc1`, the survival was 101%. With `CCC(C)NC(=O)c1cccc(NC(=O)c2nsc3ccccc23)c1` (stereo unspecified) the figure was 74%; with `COCCn1ccc2c(OCC(=O)Nc3ccccc3F)cccc2c1=O`, 25% (active). With `O=C(NCCc1nc2ccccc2n1Cc1ccccc1F)c1ccc(F)cc1`, the survival is 81%. For `CCOc1ccc(CCNS(=O)(=O)c2c(C)nc3scc(C)n3c2=O)cc1OCC` the value was 83%; for `COc1cccc(N2CC(NC(=O)c3ccc(S(=O)(=O)N4CCOCC4)cc3)CC2=O)c1` (stereo unspecified), 117%. For `O=C1/C(=C/c2ccccc2O)CC/C1=C\c1ccccc1O` the value was 55% (active); for `Cc1ccc(-c2csc(=Nc3ccccc3)n2CCCO)cc1`, 5% (active); for `Cc1ccc(NC(=O)c2ccccc2Br)c(C(=O)c2ccccc2)c1`, 26% (active).

In the case of `O=C(CSc1n[nH]c(-c2ccccc2Cl)n1)NCCc1ccccc1`, the survival is 87%.

Regarding `Cc1cccc(CNC(=O)CCn2ccc3cc(S(=O)(=O)N4CCCC4)ccc32)c1`, the survival is 87%. For `CCN1CCSc2ccc(C(=O)NCc3cccc(F)c3)cc21` the value was 61%; for `O=C1CC(c2ccccc2)Cc2[nH]c(=O)c(C(=O)Nc3ccc(OC(F)(F)F)cc3)cc21` (stereo unspecified), 163%; for `COc1ccc(N2CCN(C(=O)c3ccc4nc(N5CCC(C)CC5)sc4c3)CC2)cc1`, 84%.

As to `COCCn1c(C)cc(O)c(C(c2ccccc2F)N2CCN(c3ccccc3)CC2)c1=O` (stereo unspecified), the survival was 79%. As for `O=c1[nH]cnc2nc3c4ccccc4c4ccccc4c3nc12`, the survival is 74%.
